HDAC3 inh = inhibitors of human histone deacetylase 3; O15379; recombinant HDAC3, fluorogenic peptide/trypsin coupled, fluorescence; inhibition, % at 8.3 µM; actives 0.15% (n = 320,000); AID 2718; in the data active = inhibition above about 26%, passing the limit was not always enough; inconclusive = no clear call, values can overlap the other calls
p97 inhibitor = inhibitors of human p97 ATPase. inhibition, % at 8 µM. actives 0.42% (n = 220,000). recombinant p97 ATPase, Kinase-Glo ATP luminescence, 3 h. P55072; in the data active = inhibition above about 15%;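 also: 0% = DMSO vehicle and 100% = wells lacking enzyme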
Target sequence (P55072 whole entry, looked up): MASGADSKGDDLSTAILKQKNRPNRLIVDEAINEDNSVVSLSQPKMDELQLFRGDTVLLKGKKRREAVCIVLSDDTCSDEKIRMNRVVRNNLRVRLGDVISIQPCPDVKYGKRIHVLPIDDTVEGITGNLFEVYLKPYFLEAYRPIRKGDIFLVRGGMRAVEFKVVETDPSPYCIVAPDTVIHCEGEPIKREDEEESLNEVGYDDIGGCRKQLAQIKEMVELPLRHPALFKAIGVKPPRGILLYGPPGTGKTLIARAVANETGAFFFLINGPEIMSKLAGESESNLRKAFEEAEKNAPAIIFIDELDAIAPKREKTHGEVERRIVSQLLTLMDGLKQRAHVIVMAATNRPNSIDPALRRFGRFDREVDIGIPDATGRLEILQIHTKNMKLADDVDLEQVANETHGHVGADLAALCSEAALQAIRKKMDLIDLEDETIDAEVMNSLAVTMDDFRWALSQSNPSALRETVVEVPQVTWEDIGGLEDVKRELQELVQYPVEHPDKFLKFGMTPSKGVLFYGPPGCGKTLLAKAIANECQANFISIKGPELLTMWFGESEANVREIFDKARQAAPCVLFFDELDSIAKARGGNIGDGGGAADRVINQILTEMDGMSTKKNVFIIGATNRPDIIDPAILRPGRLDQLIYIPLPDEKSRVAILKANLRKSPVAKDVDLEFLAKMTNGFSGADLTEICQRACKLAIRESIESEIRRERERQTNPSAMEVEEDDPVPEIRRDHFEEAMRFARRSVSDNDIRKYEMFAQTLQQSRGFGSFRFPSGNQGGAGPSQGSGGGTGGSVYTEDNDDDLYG
G6PDH CS = counter-screen for G6PDH assay hits: L. mesenteroides G6PDH inhibition; Purified L. mesenteroides G6PDH, diaphorase/resazurin coupled fluorescence, 45 min; inhibition, % at 5 µM; actives 0.12% (n = 200,000); in the data active = inhibition above about 50%
PHOSPHO1 block = blocks human PHOSPHO1 phosphatase activity; Q8TCT1; recombinant PHOSPHO1, absorbance phosphatase assay; inhibition, % at 13.3 µM; actives 1.1% (n = 290,000); AID 1565; in the data active = inhibition above about 60%
SUMO HTRF inh = blocks human SUMOylation mediated by UBC9; actives 0.36% (n = 290,000); inhibition, % at 35 µM; P63279; HTRF SUMOylation assay, SAE1/SAE2 + UBC9, in vitro; in the data active = inhibition above about 50%, passing the limit was not always enough; inconclusive = no clear call, values can overlap the other calls
PfM18AAP inh-1 = PfM18AAP enzyme inhibition. recombinant PfM18AAP, H-Glu-NHMec fluorogenic cleavage. inhibition, % at 7.35 µM. actives 1.2% (n = 290,000). AID 1822;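 active = inhibition above the campaign mean inhibition over all tested compounds plus 3 SD, cut at about 28% in these data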;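 also: 0% = plate median of test compound wells and 100% = 2 mM ZnCl2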
PfM18AAP inh-2 = confirmation of Plasmodium falciparum M18 aspartyl aminopeptidase inhibitors | shares compounds with PfM18AAP inh-1 | recombinant PfM18AAP, H-Glu-NHMec fluorogenic cleavage | inhibition, % at 7.35 µM | actives 28% (n = 2,400) | AID 2170;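 active = mean inhibition over replicate wells above the hit cutoff set for the earlier primary screen, cut at about 29% in these data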;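 also: 0% = median of test compound wells and 100% = 2 mM ZnCl2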
CTSL1 confirm = counter-screen for PFM18AAP inhibitors: confirmation of human cathepsin L inhibitors; shares compounds with PfM18AAP inh-1; purified cathepsin L1, Z-Leu-Arg-MCA fluorescence; inhibition, % at 5.96 µM; 2,400 tested, under 10 active; AID 2178;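 active = average inhibition across replicates above the hit cutoff set in the earlier primary screen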;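 also: 0% = median of test compound wells and 100% = Z-Phe-Ala-diazomethylketone 1 µM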
The depositor's hits bear a star. An excerpt weighted towards active compounds, which were near 2.5% of everything screened.

CC1CCCC(C)N1C(=O)COC(=O)COc1ccc(C#N)cc1 (centres undefined) was read as HDAC3 inh -2.5.
For O=S(=O)(Nn1cnnc1)c1ccccc1Cl the results were HDAC3 inh -3.2, p97 inhibitor 3.5, G6PDH CS -14.2, PHOSPHO1 block 13.9, SUMO HTRF inh -8.4, PfM18AAP inh-1 36.5*, PfM18AAP inh-2 42.7* and CTSL1 confirm -0.4.
`S=C(Nc1ccccn1)c1ccccn1` gave HDAC3 inh 1.7, p97 inhibitor 3.7, G6PDH CS 8.4, PHOSPHO1 block 42.6, SUMO HTRF inh -24.2, PfM18AAP inh-1 36.4*, PfM18AAP inh-2 -23.0 and CTSL1 confirm 1.8.
CCOC(=O)COc1ccc(C(c2c(C)[nH][nH]c2=O)c2c(C)[nH][nH]c2=O)cc1 was read as HDAC3 inh -1.1, PHOSPHO1 block 44.9, SUMO HTRF inh 7.0, PfM18AAP inh-1 34.2*, PfM18AAP inh-2 -3.1 and CTSL1 confirm -0.3.
CCN(CC)S(=O)(=O)c1cc([N+](=O)[O-])ccc1NNC(=O)Nc1ccccc1OC was read as HDAC3 inh 6.4, p97 inhibitor -0.6, G6PDH CS -1.2, PHOSPHO1 block -0.5, SUMO HTRF inh -0.5, PfM18AAP inh-1 55.9*, PfM18AAP inh-2 13.2 and CTSL1 confirm 4.2.
Screening CC(C)(C)c1cc(CN2CCCCC2)cc(C(C)(C)C)c1O returned HDAC3 inh 6.2, p97 inhibitor 2.2, G6PDH CS 1.9, PHOSPHO1 block -43.0, SUMO HTRF inh -12.2 and PfM18AAP inh-1 23.5.
CC1CCCCC12NC(=O)N(CC(=O)N1CCN(S(=O)(=O)Cc3ccccc3)CC1)C2=O (centres undefined) was read as HDAC3 inh -0.1.
Screening CC1(C)CC(=O)C=C(NNC(=O)c2ccc(N)cc2)C1 returned HDAC3 inh 2.1, p97 inhibitor -1.8, G6PDH CS 7.5, PHOSPHO1 block -17.0, SUMO HTRF inh 1.3, PfM18AAP inh-1 47.7*, PfM18AAP inh-2 18.7 and CTSL1 confirm 2.6.
CCOC(=O)CC(=O)CSc1ccc2nnc(-c3cccc(F)c3)n2n1 was read as HDAC3 inh -2.2, p97 inhibitor 3.6, G6PDH CS -5.3, PHOSPHO1 block 43.6, SUMO HTRF inh 27.4 and PfM18AAP inh-1 -2.5.
`Cc1nnc(N/N=C\c2ccc(-c3cccc(C(=O)O)c3)o2)n1N` gave HDAC3 inh -2.8, p97 inhibitor 7.8, G6PDH CS 6.9, PHOSPHO1 block -83.1, SUMO HTRF inh 11.3, PfM18AAP inh-1 51.4*, PfM18AAP inh-2 4.6 and CTSL1 confirm -1.9.
Cc1nc2nc(SCC(N)=O)[nH]c2cc1Br was read as HDAC3 inh -1.6, p97 inhibitor 0.1, G6PDH CS 3.1, PHOSPHO1 block 18.9, SUMO HTRF inh 4.6 and PfM18AAP inh-1 10.8.
For O=C(CCN1C(=O)/C(=C/c2ccccc2F)SC1=S)NC1C=CS(=O)(=O)C1 (centres undefined) the results were HDAC3 inh -4.9, PHOSPHO1 block 34.4, SUMO HTRF inh -8.2 and PfM18AAP inh-1 22.4.
For Cc1ccc([N+](=O)[O-])cc1S(=O)(=O)Nc1ccc(O)c(Sc2ncn[nH]2)c1 the results were HDAC3 inh 3.3, PHOSPHO1 block -57.3, SUMO HTRF inh 2.2, PfM18AAP inh-1 53.9*, PfM18AAP inh-2 38.2* and CTSL1 confirm -4.4.
For CC(=O)NCC(=O)N1CCCC(C(=O)c2ccc(-c3ccccc3)c(F)c2)C1 (centres undefined) the results were HDAC3 inh -0.4, p97 inhibitor 2.2, G6PDH CS 5.2, PHOSPHO1 block -15.9, SUMO HTRF inh 0.8 and PfM18AAP inh-1 2.2.
`O=C1c2cccnc2C(=O)N1Cc1ccc(S(=O)(=O)N2CCN(c3ccccc3)CC2)cc1` gave HDAC3 inh -5.8, PHOSPHO1 block 27.3, SUMO HTRF inh 23.1 and PfM18AAP inh-1 -4.7.
Screening Cc1nnc(SCc2cc(=O)[nH]c(=S)[nH]2)s1 returned HDAC3 inh 5.5, p97 inhibitor -1.3, G6PDH CS 9.7, PHOSPHO1 block 6.1, SUMO HTRF inh 9.9, PfM18AAP inh-1 46.6*, PfM18AAP inh-2 15.5 and CTSL1 confirm 0.5.
Screening Nc1nonc1C(=Nc1ccccc1)NO returned HDAC3 inh 1.1, p97 inhibitor 8.3, G6PDH CS 14.3, PHOSPHO1 block 16.3, SUMO HTRF inh 20.6, PfM18AAP inh-1 42.9*, PfM18AAP inh-2 30.8* and CTSL1 confirm -0.1.
`CN(C(=O)CSc1nc2ccc(Cl)cc2[nH]1)C1CCS(=O)(=O)C1` (centres undefined) gave HDAC3 inh 8.8.
For C=CCn1c(-c2ccccc2OC)n[nH]c1=S the results were HDAC3 inh -1.5, p97 inhibitor 3.9, G6PDH CS 6.5, PHOSPHO1 block 10.8, SUMO HTRF inh -0.3 and PfM18AAP inh-1 17.7.
COC(=O)CSc1n[nH]c(=S)s1 was read as HDAC3 inh 10.0, p97 inhibitor 0.3, G6PDH CS -1.8, PHOSPHO1 block 4.7, SUMO HTRF inh 11.9 and PfM18AAP inh-1 22.2.
For O=C(CCCCCNC(=S)Nc1ccc(Cl)cc1)C[N+](=O)[O-] the results were HDAC3 inh 9.2, p97 inhibitor 5.2, G6PDH CS 3.8, PHOSPHO1 block 23.3, SUMO HTRF inh -3.9 and PfM18AAP inh-1 0.0.
Screening C=CCc1c(C)[nH]c2c(OC)cccc2c1=S returned HDAC3 inh 0.9, p97 inhibitor -5.1, G6PDH CS -0.4, PHOSPHO1 block -123.3, SUMO HTRF inh 19.3, PfM18AAP inh-1 38.5*, PfM18AAP inh-2 12.6 and CTSL1 confirm 0.7.
COc1ccc(/C=C2\CN(Cc3ccccc3)C/C(=C\c3ccc(OC)c(O)c3)C2=O)cc1O was read as HDAC3 inh -6.1, PHOSPHO1 block -1.0, SUMO HTRF inh -1.4, PfM18AAP inh-1 45.5*, PfM18AAP inh-2 2.9 and CTSL1 confirm -1.2.
`O=C(N/N=C/c1ccccc1F)c1ccccc1OCc1ccccc1` gave HDAC3 inh 8.5, PHOSPHO1 block 18.7, SUMO HTRF inh -10.1 and PfM18AAP inh-1 3.6.
`CCN1/C(=C/C(=O)c2ccco2)Sc2ccccc21` gave HDAC3 inh 0.8, p97 inhibitor -4.8, G6PDH CS 13.3, PHOSPHO1 block 11.2, SUMO HTRF inh 10.5, PfM18AAP inh-1 46.4*, PfM18AAP inh-2 -12.2 and CTSL1 confirm 2.1.
Screening CCC(=O)/C=C1/Sc2ccccc2N1CC returned HDAC3 inh 7.9, p97 inhibitor 0.2, G6PDH CS 1.3, PHOSPHO1 block 1.1, SUMO HTRF inh 18.0, PfM18AAP inh-1 53.6*, PfM18AAP inh-2 7.1 and CTSL1 confirm 4.3.
For O=C(Nc1cccnc1Cl)c1cc2ccccc2o1 the results were HDAC3 inh -10.2, PHOSPHO1 block 9.8, SUMO HTRF inh 5.1 and PfM18AAP inh-1 -6.4.
